{
  "source": "PubChem BioAssay",
  "note": "Values without a mark were called inactive.",
  "data": [
    {"assay": "A549 lung cancer cell viability effects, profiling panel, resazurin fluorescence, 24 h, PK04 Diversity Set (AID 1171); also: test concentration not given here", "settings": "higher = more signal, called active from +8 up or from −8 down", "values": [
      {"compound": "CC(C)(C)OC(=O)CC[C@]1(C(=O)N2CCCCC2)COC(c2ccc(OCCCO)cc2)=N1", "z-score": 2.58},
      {"compound": "O=C1[C@@]23C=C(Br)[C@H](C[C@@H]2COC3)[C@@]12CO2", "z-score": -0.252},
      {"compound": "O=C1C[C@@](C(=O)NCc2ccccc2)(c2ccc([N+](=O)[O-])cc2)[C@@H](c2ccc(CO)cc2I)N1CC12CC3CC(CC(C3)C1)C2", "z-score": -1.63},
      {"compound": "O=C1C[C@@](C(=O)NCC(F)(F)F)(c2ccc([N+](=O)[O-])cc2)[C@@H](c2ccc(CO)cc2)N1CC12CC3CC(CC(C3)C1)C2", "z-score": -2.08},
      {"compound": "CN1C(=O)C2C=CC(C(O)c3ccc(I)cc3)N(Nc3ccccc3)C2C1=O", "note": "(stereo not drawn)", "z-score": -0.962},
      {"compound": "COc1cc(C(O)C2C=CC3C(=O)N(Cc4ccccc4)C(=O)C3N2n2cnnc2)cc(OC)c1OC", "note": "(stereo not drawn)", "z-score": -0.538},
      {"compound": "C=C(COC)/C(=C/C[C@@H](OC(=O)c1ccncc1)c1ccccc1OCCO)c1cc(C(=O)OC)ccc1OC", "z-score": 0.314},
      {"compound": "CC(C)C[C@@H]1NC(=O)[C@@]23C(=O)N[C@@H](Cc4ccccc4)C2[C@H](C)[C@@]2(C)O[C@H]2C3/C=C/C/C=C\\CNC(=O)[C@@H](C)NC1=O", "note": "(stereo partly drawn)", "z-score": 1.16},
      {"compound": "CCCNC(=O)[C@@]1(Sc2ccc(C)cc2)CC(=O)N(C(C)C)[C@@H]1c1ccc(CO)cc1I", "z-score": -0.0866},
      {"compound": "CN1C(=O)C2C(C1=O)C1C=C(CCCO)C2C(c2cccs2)N1Cc1cc2c(cc1Br)OCO2", "note": "(stereo not drawn)", "z-score": -0.0723},
      {"compound": "C=C(CCCC)/C(=C/C[C@H](OC(C)=O)c1ccc(OCCO)cc1)c1cc(C(=O)OC)ccc1OC", "z-score": 1.09},
      {"compound": "COC(=O)[C@@]1(Cc2ccc(OC)cc2)[C@H]2c3cc(C(=O)N4CCCC4)n(Cc4ccc(OC(F)(F)F)cc4)c3C[C@H]2CN1C(=O)c1ccccc1", "z-score": -0.995},
      {"compound": "CS(=O)(=O)CCOC(=O)C1=CC(CCCO)=CC(C2CC2)N(Cc2cccc(OC(F)(F)F)c2)C=C1C(=O)OCCS(C)(=O)=O", "note": "(stereo not drawn)", "z-score": 0.538},
      {"compound": "COC(=O)C1=CC(CCCO)=CC(C)N(Cc2cccc(OC(F)(F)F)c2)C=C1C(=O)OC", "note": "(stereo not drawn)", "z-score": -0.149},
      {"compound": "[N-]=[N+]=NCc1ccccc1[C@@H]1OC(c2ccc(OCCCO)cc2)=N[C@]1(Cc1ccccc1)C(=O)NCCN1CCOCC1", "z-score": 1.26},
      {"compound": "CC(C)C(=C=CC[C@@H](O)c1cccc(OCCO)c1)C[C@@H](O)c1ccccn1", "z-score": 1.22},
      {"compound": "O=C(NCC(O)CO)[C@@]1(CCS(=O)(=O)c2ccccc2)COC(c2ccc(OCCCO)cc2)=N1", "note": "(stereo partly drawn)", "z-score": 1.01},
      {"compound": "CCOC(=O)C1=C[C@@H](c2ccccc2)N(S(=O)(=O)c2ccc(C)cc2)[C@H]1c1ccccc1", "z-score": 0.537},
      {"compound": "CC(C)OC(=O)CC(=O)CC(O)c1ccc([N+](=O)[O-])cc1", "note": "(stereo not drawn)", "z-score": -0.741},
      {"compound": "COC(=O)C1N=C(c2ccc(OCCCO)cc2)N(c2ccccc2)O1", "note": "(stereo not drawn)", "z-score": 0.953},
      {"compound": "NC(=O)NCC#Cc1ccc2c(c1)[C@]1(C(=O)N2)[C@H](C(=O)N2CCN(c3ncccn3)CC2)[C@H]2C(=O)O[C@H](c3ccccc3)[C@H](c3ccccc3)N2[C@@H]1c1ccc(OCCO)cc1", "z-score": 0.75},
      {"compound": "[N-]=[N+]=Nc1ccccc1C[C@]1(C(=O)O)N=C(c2ccc(OCCCO)cc2)O[C@H]1c1ccccc1", "z-score": -0.605},
      {"compound": "C=C(/C(=C/C[C@@H](OC(C)=O)c1ccc(OCCO)cc1)c1cc(C(=O)OC)ccc1OC)C(C)C", "z-score": 0.627},
      {"compound": "COc1ccc(NC(=O)O[C@H]2[C@@H]3OC(=O)[C@H](Cc4cccc(Br)c4)C/C=C/C[C@@H](Cc4cccc(Br)c4)C(=O)O[C@H]3[C@@H](OC)O[C@@H]2CO)cc1", "z-score": -0.981},
      {"compound": "[N-]=[N+]=NCc1ccccc1[C@H]1OC(c2ccc(OCCCO)cc2)=N[C@@]1(CCS(=O)(=O)c1ccccc1)C(=O)NCc1ccccc1", "z-score": 1.73},
      {"compound": "COc1cc(NN2C(C(O)C3CCCCC3)C=CC3C(=O)N(C)C(=O)C32)cc(OC)c1OC", "note": "(stereo not drawn)", "z-score": -0.825},
      {"compound": "O=C1[C@@H]2[C@@H](CC(COc3ccccc3)=C3[C@@H](CCc4ccccc4)OB(O)C[C@@H]32)C(=O)N1Cc1ccccc1", "z-score": -0.0787},
      {"compound": "O=C1OCCC=C[C@H]2OC34C=CCN(c5ccc(Cl)cc5)C(=O)[C@H]3N(CCCCCCO)C(=O)[C@@H]4C12", "note": "(stereo partly drawn)", "z-score": 0.97}
    ]}
  ]
}
